Bioassay records (PubChem)
Compounds with a hit are over-represented: about 1.4% of the library has one in this group of screens.
MEX-5 binding – C. elegans MEX-5 TCR-2 RNA binding activity; Q9XUB2; MEX-5/FITC-TCR2 RNA binding, fluorescence polarization; active compounds read low; activity score (negative = inhibition of binding), % at 10 µM; 0.38% of 300,000 active;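 active = inhibition past about -25% in most replicates, and total fluorescence under double the plate's negative control median, limit read from the data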;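 also: 0% = DMSO and -100% = 5 µM competing unlabeled TCR2 RNA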
MCL1-BIM inh – inhibitors of human MCL1 binding to BIM-BH3 peptide; Q07820; GST-MCL1 / FITC-Bim-BH3 fluorescence polarization; inhibition, % at 10.9 µM; 0.68% of 320,000 active; AID 2057;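 active = inhibition above the mean inhibition of all tested compounds plus 3 SD, set per campaign, cut at about 40% in these data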;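 also: 0% = DMSO wells and 100% = unlabeled Bim-BH3 peptide control; higher means more loss of mP so more displacement of Bim peptide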
GLD-1 TGE inh – GLD-1-TGE RNA interaction inhibition (C. elegans); inhibition, % at 5.96 µM; AID 2280; purified GLD-1 + fluorescein TGE RNA, fluorescence polarization; 0.44% of 320,000 active; Q17339;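 active = percent inhibition above a per-plate cutoff, the plate mean of test compounds plus 3 SD, cut at about 30% in these data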;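 also: 0% = DMSO wells with GLD-1 and probe and 100% = wells lacking GLD-1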
eLon inh – inhibits E. coli Lon protease; inhibition, % at 7.94 µM; AID 602123; P0A9M0; purified E. coli Lon protease, fluorescence polarization; 0.42% of 360,000 active; in the data active = inhibition above about 13%, passing the limit was not always enough;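 also: 0% = enzyme with probe and DMSO and 100% = no enzyme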
Target sequence (P0A9M0 whole entry, looked up): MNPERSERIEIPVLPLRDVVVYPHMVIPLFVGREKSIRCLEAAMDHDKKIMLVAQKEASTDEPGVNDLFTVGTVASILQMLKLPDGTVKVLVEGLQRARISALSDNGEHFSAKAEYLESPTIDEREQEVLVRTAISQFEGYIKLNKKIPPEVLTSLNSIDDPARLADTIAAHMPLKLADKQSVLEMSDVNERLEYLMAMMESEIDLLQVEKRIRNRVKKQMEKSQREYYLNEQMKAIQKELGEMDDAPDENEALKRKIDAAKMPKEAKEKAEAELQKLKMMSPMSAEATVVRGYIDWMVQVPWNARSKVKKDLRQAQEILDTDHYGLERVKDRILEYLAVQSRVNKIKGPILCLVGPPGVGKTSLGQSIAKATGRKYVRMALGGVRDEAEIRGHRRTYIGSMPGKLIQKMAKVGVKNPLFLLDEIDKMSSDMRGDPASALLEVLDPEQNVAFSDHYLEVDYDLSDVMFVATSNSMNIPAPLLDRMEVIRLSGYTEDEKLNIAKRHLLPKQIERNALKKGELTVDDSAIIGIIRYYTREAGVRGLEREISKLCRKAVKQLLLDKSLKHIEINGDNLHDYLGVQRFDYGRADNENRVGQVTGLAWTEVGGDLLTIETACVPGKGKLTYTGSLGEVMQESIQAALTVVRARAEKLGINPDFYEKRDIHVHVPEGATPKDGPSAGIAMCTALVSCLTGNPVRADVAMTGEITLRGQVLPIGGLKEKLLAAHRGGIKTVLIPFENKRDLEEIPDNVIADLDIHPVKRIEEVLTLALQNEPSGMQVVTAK
BCLXL inh – Bcl-xL (human) inhibition; GST-Bcl-xL / FITC-Bim BH3 peptide fluorescence polarization; inhibition, % at 10.9 µM; 0.7% of 320,000 active;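 active = inhibition above the mean of all tested compounds plus 3 SD, cutoff set per campaign, cut at about 30% in these data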;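 also: 0% = DMSO wells and 100% = unlabeled Bim-BH3 peptide competitor; inhibitors lower millipolarization by displacing the labeled peptide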
BCLXL inh confirm – counter-screen for MCL1 inhibitors: confirmation of human Bcl-xL inhibitors | shares compounds with MCL1-BIM inh | GST-Bcl-xL / FITC-Bim BH3 peptide FP binding | inhibition, % at 10.9 µM | 54% of 1,700 active | AID 2166;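 active = inhibition above a cutoff equal to the mean inhibition of all tested compounds plus 3 SD, cut at about 30% in these data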;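 also: 0% = DMSO wells and 100% = unlabeled Bim BH3 control peptide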
MCL1 inh confirm – confirmation of human MCL1 and BIM-BH3 interaction inhibitors | shares compounds with MCL1-BIM inh | 61% of 1,700 active | inhibition, % at 10.9 µM | GST-MCL1 / FITC-Bim-BH3 fluorescence polarization | AID 2168;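 active = inhibition above the average of all tested compounds plus 3 SD, cut at about 40% in these data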;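 also: 0% = DMSO wells and 100% = unlabeled Bim-BH3 control peptide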
The depositor's hits bear a star.

CC1CCCN(C(=O)c2cn(-c3ccccc3)nc2-c2cccnc2)C1 (configuration not stated) was read as MEX-5 binding -2, MCL1-BIM inh -152, GLD-1 TGE inh -19, eLon inh -3 and BCLXL inh -7.
For CCOC(=O)C1=C(N)n2c(s/c(=C/c3ccco3)c2=O)=C(C(=O)OC)C1c1ccco1 (configuration not stated) the results were MEX-5 binding -2, MCL1-BIM inh 2, GLD-1 TGE inh 4, eLon inh -8 and BCLXL inh 7.
Cc1ccc2oc(=O)n(Cc3ccccc3)c2c1 was read as MEX-5 binding 0, MCL1-BIM inh 6, GLD-1 TGE inh -5, eLon inh -13 and BCLXL inh 4.
Screening CCC1(C)Cc2c(sc3nc(SC)[nH]c(=S)c23)CO1 (configuration not stated) returned MEX-5 binding -9, MCL1-BIM inh 57*, GLD-1 TGE inh 32*, BCLXL inh 50*, BCLXL inh confirm 22 and MCL1 inh confirm 25.
Screening Cn1c(N)c(C(=O)CSc2nnc(C3CC3)n2-c2ccccc2)c(=O)n(C)c1=O returned MCL1-BIM inh 58*, GLD-1 TGE inh 1, eLon inh -11, BCLXL inh 3, BCLXL inh confirm 4 and MCL1 inh confirm 5.
`C/C(=C\c1ccc2c(c1)OCO2)C1Nc2cccc3cccc(c23)N1` gave MCL1-BIM inh 18, GLD-1 TGE inh 5, eLon inh 13 and BCLXL inh 16.
`CN(C)c1ccc(/C=C2\SC(=O)N(CC(O)Cn3c4ccccc4c4ccccc43)C2=O)cc1` (configuration not stated) gave MEX-5 binding inconclusive, MCL1-BIM inh 80*, GLD-1 TGE inh 133*, eLon inh -21, BCLXL inh 133*, BCLXL inh confirm -5 and MCL1 inh confirm -28.
COc1ccc(Br)cc1C(=O)Nc1ccc(N2CCCC2)cc1 was read as MEX-5 binding 3, MCL1-BIM inh 46*, GLD-1 TGE inh 10, eLon inh 0, BCLXL inh 9, BCLXL inh confirm 20 and MCL1 inh confirm 18.
Screening Clc1cccc2sc(N3CCCCC3)nc12 returned MEX-5 binding -2, MCL1-BIM inh 58*, GLD-1 TGE inh 19, eLon inh 0, BCLXL inh 69*, BCLXL inh confirm 2 and MCL1 inh confirm 6.
CC1=NN(C(N)=S)C(=O)C1N=Nc1cccc(C)c1 (configuration not stated) was read as MEX-5 binding 0, MCL1-BIM inh 4, GLD-1 TGE inh -1, eLon inh -8 and BCLXL inh 3.
CCC(C)n1c(SCc2ccc([N+](=O)[O-])cc2)nc2ccsc2c1=O (configuration not stated) was read as MEX-5 binding -3, MCL1-BIM inh -8, GLD-1 TGE inh -2, eLon inh -7 and BCLXL inh -9.
`Cc1cc(/C=C\c2ccc3cc(N(C)C)ccc3[n+]2C)c(C)n1-c1ccccc1` gave MCL1-BIM inh 132*, GLD-1 TGE inh 139*, eLon inh -5, BCLXL inh 54*, BCLXL inh confirm 41* and MCL1 inh confirm 101*.
`Cc1oc2c(cc(NS(=O)(=O)c3ccc(C(C)C)cc3)c3ccccc32)c1C(=O)O` gave MEX-5 binding -22, MCL1-BIM inh 75*, GLD-1 TGE inh 32*, eLon inh -2, BCLXL inh 69*, BCLXL inh confirm 110* and MCL1 inh confirm 138*.
For CCc1ccc(/C=C2\Oc3cc(OS(C)(=O)=O)ccc3C2=O)cc1 the results were MEX-5 binding -1, MCL1-BIM inh -2, GLD-1 TGE inh 2, eLon inh -11 and BCLXL inh -3.
Screening O=C(COC(=O)/C=C/c1ccccc1[N+](=O)[O-])Nc1ccc2[nH]c(=O)[nH]c2c1 returned GLD-1 TGE inh -4 and eLon inh -4.
